Results as given in article PMC5540273 (PLoS ONE, 2017).

System: PIK3CD
Settings: concentration: 1 μM,replicates: in singlicate; n = 1
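Also: KINOMEscan kinase panel screen.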

Compound	%Inh [%]
CSc1nccc(-c2c(-c3ccc(F)cc3)ncn2CCCN2CCOCC2)n1.Cl [SB-217146]	0
Cc1ccc(C(=O)Nc2ccc(Oc3ccc4nc(NC(=O)C5CC5)cn4c3)c(F)c2)c(=O)n1-c1ccccc1	0
CC(C)S(=O)(=O)N1CCN(Cc2ccc3c(c2)nc(NC(=O)c2ccsc2)n3C[C@H](O)c2ccccc2)CC1 [GW635815]	21
CC(=O)Nc1nc2cnc(Nc3cc(NC(=O)c4cccc(CC(C)(C)C#N)c4)ccc3C)nc2s1	54
Cn1ccc2ncnc(Oc3ccc(NC(=O)Nc4cccc(C(F)(F)F)c4)c(Cl)c3)c21	0
O=C(Nc1n[nH]c2cc(-c3ccco3)ccc12)C1CC1 [SB-737447]	0
COc1cccc(OC)c1C(=O)Nc1cccc(-c2nn3ccccc3c2-c2ccnc(Nc3cccc(F)c3)n2)c1 [GSK361065]	1
CC(C)c1nc(-c2cccc(NS(=O)(=O)c3ccccc3)c2)c(-c2ccnc(Nc3ccc4c(c3)CN(C)CC4)n2)s1 [GSK1649598]	25
Cn1ccc2ncnc(Oc3ccc(NC(=O)Nc4cncc(C(F)(F)F)c4)c(Cl)c3)c21	0
FC(F)(F)c1cc(Br)cc(Nc2nccc(-c3cnn4ncccc34)n2)c1 [GW810578]	51
CN(c1ccc2c(c1)nc(NCc1ccc(F)cc1)n2C)c1ccnc(Nc2ccc(CS(C)(=O)=O)cc2)n1.Cl [GW813244]	0
Cc1ccn2nc(-c3ccc(F)cc3)c(-c3ccncc3)c2c1.Cl [GW457859]	1
